Data from PubChem BioAssay.

test: inhibitors of PAF-induced NFkB signaling in CF airway cells, dose response, cell-based, uHTS hits, panel, cytotoxicity readout (AID 624344); settings: CF bronchial epithelial cells, PAF-induced NFkB reporter inhibition, with PAF, run 2; at 79 µM (top of the series)

| Compound | inhibition [%] |
| --- | --- |
| C=CC[C@@H](CC/C=C/C=C/CC/C=C\[C@@H]1CSC([C@@H]2C[C@@H]2C)=N1)OC | 64.9 |
| COc1ccc(Oc2cc(NC(=O)c3nn(C)cc3[N+](=O)[O-])cc([N+](=O)[O-])c2)cc1 | 101 |
| NC(=Nc1ccccc1)NN=Cc1c[nH]c2ccccc12 | 116 |
| COc1cc(C2c3cc4c(cc3CC3COC(=O)C32)OCO4)cc(OC)c1O (configuration not stated) | -1.25 |
| C=C1C(C)C2C(Cc3ccccc3)NC(=O)C23OC(=O)/C=C/C(O)CCCC(C)C/C=C/C3C1O (configuration not stated) | 103 |
| C=C1C(=O)OC2CC3(C)OC3CCC(C)=CC(OC(C)=O)C12 (configuration not stated) | 99.9 |
| N#CC1c2ccccc2-n2nncc2CN1Cc1cc(Cl)cc(Cl)c1 (configuration not stated) | 95.5 |
| Cc1c(C(=O)c2cccc3ccccc23)c2cccc3c2n1[C@H](CN1CCOCC1)CO3 | 112 |
| COc1ccc(C(c2nnnn2-c2ccc(OC)cc2)N2CCC(n3c(=O)[nH]c4ccccc43)CC2)cc1 (configuration not stated) | 103 |
| COc1cc(C2c3cc4c(c(O)c3CC3COC(=O)C32)OCO4)cc(OC)c1OC (configuration not stated) | 85 |
| COc1ccc(C[C@H]2NC[C@H](O)[C@H]2OC(C)=O)cc1 | 106 |
| COc1ccc(-n2nnnc2C(CCSC)N2CCC(n3c(=O)[nH]c4ccccc43)CC2)cc1 (configuration not stated) | 108 |
| COc1ccc2c(c1)[nH]c1c(C)nccc12 | 97.6 |
| O=c1[nH]c2ccccc2n1C1CCN(C(c2cccc3ccccc23)c2nnnn2Cc2ccccc2)CC1 (configuration not stated) | 101 |
| COc1ccc(-n2nnnc2C(CCc2ccccc2)N2CCC(n3c(=O)[nH]c4ccccc43)CC2)cc1 (configuration not stated) | 101 |
| O=c1[nH]c2ccccc2n1C1CCN(C(c2cc3ccccc3o2)c2nnnn2-c2ccc3c(c2)OCCO3)CC1 (configuration not stated) | 104 |
| COc1cc2c(c(OC)c1OC)-c1ccc(O)cc1C(NC(C)=O)CC2 (configuration not stated) | 0.843 |
| C[C@H]1C[C@@H](C)C(=O)[C@@H]([C@H](O)CC2CC(=O)NC(=O)C2)C1 | 113 |
| COc1ccc(-n2nnnc2C(c2cccs2)N2CCC(n3c(=O)[nH]c4ccccc43)CC2)cc1 (configuration not stated) | 102 |
| COc1ccc(-n2nnnc2C(c2cccc(OC)c2OC)N2CCC(n3c(=O)[nH]c4ccccc43)CC2)cc1 (configuration not stated) | 97.4 |
| NC(=O)c1c(Br)n(C2OC(CO)C(O)C2O)c2ncnc(N)c12 (configuration not stated) | 116 |
| N#Cc1c(Br)n(C2OC(CO)C(O)C2O)c2ncnc(N)c12 (configuration not stated) | 107 |
